Compound activity as filed in PubChem BioAssay.
Hits are enriched below; roughly 10% of the tested compounds scored in any of these assays.
HPGD block – HPGD (human) dehydrogenase inhibition | Potency, µM, for the others: at the highest dose activity change, negative = inhibition, actives largely listed as inhibitors | P15428 | 150,000 tested, 4.3% active | AID 894 | purified HPGD, NADH fluorescence kinetic, PGE2 substrate; note: potency is the fitted concentration of half-maximal effect
Target sequence (P15428 whole entry, looked up): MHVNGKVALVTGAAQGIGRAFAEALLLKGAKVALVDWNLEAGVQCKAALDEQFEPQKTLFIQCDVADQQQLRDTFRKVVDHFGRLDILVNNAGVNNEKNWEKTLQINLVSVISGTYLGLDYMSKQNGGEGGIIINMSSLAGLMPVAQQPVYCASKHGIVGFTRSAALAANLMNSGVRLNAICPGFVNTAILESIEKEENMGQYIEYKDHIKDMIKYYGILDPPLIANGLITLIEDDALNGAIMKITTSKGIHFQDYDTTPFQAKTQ
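20 nM HPGD preincubated 15 min at room temperature with compound in 50 mM Tris-HCl pH 8, 0.01% Tween 20. Started with 1 mM NAD+ and 30 uM prostaglandin E2; NADH fluorescence (360/450 nm) read 5 times over 30-s intervals, last minus first.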
ALOX12 inhib – blocks human 12-lipoxygenase activity. Potency, µM (top dose mostly 57.1 µM), for inactives: top-dose activity change, negative = inhibition, usual class: inhibitors. purified 12-hLO, xylenol orange hydroperoxide absorbance. 150,000 tested, 0.12% active. P18054; active = well fitted inhibition curve with a large enough effect; inconclusive = small, poorly fitted or top-dose-only effect; note: potency is the fitted concentration of half-maximal effect; nearly all actives have a fitted effect of over 55% in size
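Purified human 12hLO (150 nM), preincubated 15 min with compound, then 40 uM arachidonic acid for 30 min, room temperature, Hepes pH 7.0 with 0.01% Triton X-100. Hydroperoxide detected by ferrous iron/xylenol orange; 573/405 nm absorbance ratio gives reaction progress.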
PNC assembly inh – blocks assembly of the perinucleolar compartment | activity change (PNC), negative = inhibition, % at 10 µM | PC3M PTB-GFP, PNC prevalence imaging, 16 h; active compounds read low | 140,000 tested, 3.1% active;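 active = readout at or below -70, meaning at least 70% loss of cells showing the perinucleolar compartment, a nuclear body marking cancer cells; inconclusive = readout between -30 and a set limit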;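 note: plate controls were DMSO wells for no effect and camptothecin positive control wells for full effect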
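Read-out is percentage of cells bearing a perinucleolar compartment, from automated 20x imaging of fixed, Hoechst-stained PC3M PTB-GFP cells. Cells were seeded 4 h, then exposed 16 h to compound (23 nl of library stock) in duplicate plates.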
LMNA splice mod – LMNA splicing modulation. HeLa LMNA splicing GFP/RFP minigene ratio, 48 h. Potency, µM (titrated, usually from 46.1 µM), for inactives: top-dose ratio change, negative = inhibition, hits mostly inhibitors. 200,000 tested, 0.01% active; active = well fitted inhibition curve with a large enough effect in the signal ratio, with a control signal flat, not every such curve was filed as active; inconclusive = small, poorly fitted or top-dose-only effect, or effect the other way, or a change in a side signal; the % refers to the signal ratio; note: potency is the fitted concentration of half-maximal effect
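Read-out is the ratio of GFP to DsRed2 object intensity, acquired by 488 nm laser-scanning cytometry on HeLa lamin A-EGFP minigene reporter cells. Compound incubation 48 hrs at 37 °C in Opti-MEM with 2% FBS; DMSO 0.5% final.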
ALDH1A1 inh – ALDH1A1 (human) enzyme inhibition; P00352; Purified ALDH1A1, NADH fluorescence, propionaldehyde substrate; Potency, µM (highest dose often 75.3 µM), for inactives: at the highest dose activity, negative = inhibition, actives largely listed as inhibitors; 220,000 tested, 7.3% active; AID 1030;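 note: potency is the fitted concentration of half-maximal effect; plate controls were no enzyme wells and a reference inhibitor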
* hit, by the source's call; [ ] = another dose, or the depositor's remark. Unless noted, calls come from the whole dose curve; as a rule, active = well fitted inhibition curve with a large enough effect (not every such curve was filed as active); inconclusive = small, poorly fitted or top-dose-only effect, or another doubt; inactive = no such curve, though single readings can be large or run the other way. Unless noted, % is set by controls: 0 for no effect and ±100 for the full control effect.

Results for Cc1cc(SCC(=O)Nc2cccc(S(N)(=O)=O)c2)c(C)cc1Br ?
ALDH1A1 inh: 9.9%

Results for O=C(O)C1CC2(C1)CC(C(=O)O)C2 (stereo unspecified) ?
HPGD block: -4.8%; ALOX12 inhib: -0.5%[11.4 µM]; ALDH1A1 inh: 7.5%[13.5 µM]

What do the screens show for `COc1ccccc1CN1C(=O)[C@@H]2C(CCC(N)=O)NC3(C(=O)Nc4c3ccc(Cl)c4C)[C@@H]2C1=O` (stereo partly specified)?
HPGD block: -8.3%; ALOX12 inhib: -4.8%; PNC assembly inh: 48.9; LMNA splice mod: 1.7%; ALDH1A1 inh: 0.224µM*

How did COc1ccccc1C(=O)NC(=S)N1CCc2ccccc21 do in these assays?
LMNA splice mod: -17.7%[46 µM]; ALDH1A1 inh: 14.1µM*

How did COC(=O)c1cc(CC(=O)c2ccc(O)cc2O)c(C)o1 do in these assays?
HPGD block: 15.8µM*; ALOX12 inhib: -14.7%; PNC assembly inh: 31.9; LMNA splice mod: 3.3%; ALDH1A1 inh: 5.3%

How did CCCOc1nc(N)c(C#N)c(-c2ccccc2F)c1C#N do in these assays?
HPGD block: -17.1%; ALOX12 inhib: -0.1%; PNC assembly inh: 28.3; LMNA splice mod: -1.9%; ALDH1A1 inh: 1µM*

What do the screens show for `c1ccc(Nc2nc(-c3cccs3)cs2)nc1`?
HPGD block: -6.1%; ALOX12 inhib: -9.9%; PNC assembly inh: 22.3; LMNA splice mod: inconclusive; ALDH1A1 inh: -7.8%

What do the screens show for `CC(C)OC(=O)[C@@H]1CC[C@H](C)[C@@H](CCC[C@@H]2C[C@@H](O)C[C@H](CC#N)O2)O1`?
HPGD block: 1.6%; ALDH1A1 inh: -7.9%

How did COc1ccc(NC(=O)CCc2nc(-c3ccc(C)cc3)no2)c(OC)c1 do in these assays?
HPGD block: -8.4%; ALOX12 inhib: 0.3%; PNC assembly inh: -103.5*; LMNA splice mod: 2.0%; ALDH1A1 inh: inconclusive

Results for Cc1ccc2[nH]c(=O)c(C(c3nnnn3C3CCCC3)N3CCCc4ccccc43)cc2c1 (stereo unspecified) ?
HPGD block: -14.9%; ALOX12 inhib: 2.3%; PNC assembly inh: 24.3; LMNA splice mod: -14.4%; ALDH1A1 inh: 14.1µM*

How did C=CCn1c(Cc2c[nH]c3ccccc23)n[nH]c1=S do in these assays?
HPGD block: -23.1%; ALOX12 inhib: -22.7%; PNC assembly inh: 11.8; LMNA splice mod: -5.1%; ALDH1A1 inh: 8.91µM*

What do the screens show for `Cc1cc2oc(C(=O)Nc3ccc(S(=O)(=O)Nc4nccs4)cc3)cc(=O)c2cc1Cl`?
HPGD block: 31.6µM*; ALOX12 inhib: 1.3%; PNC assembly inh: 31.7; LMNA splice mod: -11.6%; ALDH1A1 inh: -15.6%

What do the screens show for `CCn1c(CCCc2nc3c([nH]2)c(=O)n(C)c(=O)n3C)nc2c1c(=O)n(C)c(=O)n2C`?
HPGD block: -5.3%; ALOX12 inhib: 2.1%[11.4 µM]; ALDH1A1 inh: 3.1%[13.5 µM]

Results for CN1CCN(S(=O)(=O)c2ccc(NC(=S)NC(=O)C(C)(C)C)cc2)CC1 ?
LMNA splice mod: -1.0%[46 µM]; ALDH1A1 inh: 31.6µM*

How did c1cc2c(cc1C(N1CCNCC1)N1CCNCC1)OCO2 do in these assays?
HPGD block: -1.0%; ALOX12 inhib: -4.0%[11.4 µM]; ALDH1A1 inh: 6.6%[13.5 µM]

What do the screens show for `O=C(CN1CC(c2ccccc2)CC1=O)OCc1ccccc1F` (stereo unspecified)?
HPGD block: -20.6%; ALOX12 inhib: -2.2%; PNC assembly inh: -90.9*; LMNA splice mod: 1.6%; ALDH1A1 inh: 8.91µM*

What do the screens show for `Cc1cc(NC(=O)CSc2nnc(-c3ccncc3)n2N)ccc1Br`?
HPGD block: -12.0%; ALOX12 inhib: -1.0%; PNC assembly inh: -88.9*; LMNA splice mod: 2.6%; ALDH1A1 inh: inconclusive

Results for CCCCNC(=O)c1cc2c(=O)n3cccc(C)c3nc2n1C ?
HPGD block: inconclusive; ALOX12 inhib: 1.5%; PNC assembly inh: -20.3; LMNA splice mod: -13.6%; ALDH1A1 inh: inconclusive

How did COc1ccc(N=C2C(=O)N3CCCc4cccc2c43)cc1 do in these assays?
HPGD block: -20.2%; ALOX12 inhib: -2.4%; PNC assembly inh: 37.2; LMNA splice mod: 8.1%; ALDH1A1 inh: 0.0355µM*

How did O=C(NC(=S)Nc1cc([N+](=O)[O-])ccc1Cl)c1ccccc1 do in these assays?
HPGD block: inconclusive; ALOX12 inhib: -2.4%; PNC assembly inh: 16.6; LMNA splice mod: inconclusive; ALDH1A1 inh: 8.91µM*

How did Cc1cccc(NS(=O)(=O)c2nnc(NC(=O)C3CCCCC3)s2)c1 do in these assays?
LMNA splice mod: 6.0%[46 µM]

How did CC1CCN(CC(=O)Nc2ccccc2-c2ccccc2)CC1 do in these assays?
HPGD block: -21.5%; ALOX12 inhib: 6.1%; PNC assembly inh: 274.0; LMNA splice mod: -7.3%; ALDH1A1 inh: inconclusive
